Screens as filed in PubChem BioAssay.
APP 5UTR inh: APP translation inhibition; inhibition, % at 2 µM; hit rate 0.82% among 190,000; AID 1285; SH-SY5Y APP 5'UTR-luciferase reporter, luminescence;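 active = inhibition above a set limit, derived from the sample mean plus 3 SD, cut at about 45% in these data; inconclusive = one replicate passes the limit while the other fails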
IEC-6 cytotox: counter-screen for KLF5 inhibitors: cytotoxicity in IEC-6 cells. IEC-6 cytotoxicity, luminescence viability. inhibition, % at 5 µM. hit rate 0.78% among 290,000; in the data active = inhibition above about 22%;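 note: 0% = plate median of test compound wells and 100% = cytotoxic reference compound wells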
KLF5 inh: inhibitors of KLF5 expression; DLD-1 KLF5 promoter-luciferase reporter, luminescence; AID 1700; inhibition, % at 5 µM; hit rate 0.23% among 290,000;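 active = inhibition above a per-plate limit of that plate's mean compound inhibition plus 3 SD, cut at about 60% in these data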;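 note: 0% = DMSO wells and 100% = LY294002 at 200 µM; higher means less KLF5 promoter-driven luciferase light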
Ba/F3 V617F tox: reduce viability of Ba/F3 cells dependent on JAK2V617F; hit rate 1.1% among 220,000; Ba/F3 EpoR-JAK2V617F viability, ATP luminescence; AID 1446; inhibition, % at 5.6 µM;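 active = inhibition above the campaign mean plus 3 SD over all tested compounds, cut at about 24% in these data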;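 note: cytokine-independent growth of Ba/F3 cells driven by EpoR plus mutant JAK2; 0% = DMSO-treated cells and 100% = JAK inhibitor I control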
aSyn 5UTR inh: 5' untranslated region of α-synuclein, MLPCN primary screen | inhibition, % (tested at 7.5 µM) | hit rate 0.82% among 300,000 | AID 1813 | alpha-synuclein 5'UTR reporter, inhibitor activity; in the data active = inhibition above about 60%; inconclusive = no clear call, values can overlap the other calls;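 note: H4 neuroglioblastoma cells stably carrying SNCA 5'UTR luciferase fusion; 0% = DMSO wells and 100% = positive control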
BaF3 parental: parental Ba/F3 viability inhibition as JAK2V617F counter-screen; AID 1486; inhibition, % at 5.6 µM; hit rate 1.1% among 220,000; CellTiter-Glo ATP luminescence;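 active = inhibition above a per-campaign cutoff, the mean inhibition of all tested compounds plus 3 SD, cut at about 27% in these data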;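 note: 0% = DMSO wells and 100% = JAK Inhibitor I control wells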
The depositor's hits bear a star. Sampled rows, rich in hits. Any-hit rate of the full collection: about 2.2%.

For COc1ccc(-n2cc([N+](=O)[O-])c(=O)c3ccc(Cl)cc32)cc1 the results were aSyn 5UTR inh -15.
O=C(Nc1cc(=O)[nH]c(=O)[nH]1)c1cccc(Br)c1 was read as APP 5UTR inh 8, IEC-6 cytotox 11, KLF5 inh 8, Ba/F3 V617F tox 12, aSyn 5UTR inh 7 and BaF3 parental 37*.
Cc1ccc(-n2nc3c(=O)n(CC(=O)NCCc4cccs4)nc(C)c3c2C)cc1 was read as IEC-6 cytotox 6, KLF5 inh -8 and aSyn 5UTR inh 43.
`CN(C)c1ccc(NC(=O)CSc2nc3ccccc3c(=O)n2C2CCCCC2)cc1` gave APP 5UTR inh 1, IEC-6 cytotox 2, KLF5 inh -4, Ba/F3 V617F tox 1, aSyn 5UTR inh 29 and BaF3 parental 6.
For Cc1ccc(N2NC(C)(c3cccs3)NC2=S)cc1 (stereo unspecified) the results were APP 5UTR inh -53, IEC-6 cytotox 8, KLF5 inh -5, Ba/F3 V617F tox -3, aSyn 5UTR inh -151 and BaF3 parental 3.
Screening CCCCNC(=O)c1sc(=S)n2c1[nH]c(=O)c1ccccc12 returned APP 5UTR inh 5, IEC-6 cytotox -3, KLF5 inh -23, Ba/F3 V617F tox -2, aSyn 5UTR inh -4 and BaF3 parental 101*.
Screening O=C(CSc1nc(O)c(C2CCCCC2)c(=O)[nH]1)N1CCOCC1 returned APP 5UTR inh -14, IEC-6 cytotox -2, KLF5 inh -5, Ba/F3 V617F tox 1, aSyn 5UTR inh -1 and BaF3 parental 9.
Screening COc1ccc(/C=C2\SC(=S)N(CCC(=O)NC3C=CS(=O)(=O)C3)C2=O)cc1 (stereo unspecified) returned IEC-6 cytotox 1, KLF5 inh -36 and aSyn 5UTR inh 66*.
CCn1c(/C=C/N(C)c2ccccc2)[n+](CC)c2ccc(Cl)cc21 was read as APP 5UTR inh -9, IEC-6 cytotox 15, KLF5 inh -12, Ba/F3 V617F tox 87*, aSyn 5UTR inh 1 and BaF3 parental 65*.
For CN1CCN(c2ccc(S(=O)(=O)N3CCCCC3)cc2NC(=O)Cc2ccc(Cl)cc2)CC1 the results were APP 5UTR inh -19, IEC-6 cytotox 3, KLF5 inh -23, Ba/F3 V617F tox 52*, aSyn 5UTR inh 23 and BaF3 parental 38*.
`O=C(Nc1ccc(N2CCCC2)c(Cl)c1)c1ccc([N+](=O)[O-])cc1` gave APP 5UTR inh -13, IEC-6 cytotox 4, KLF5 inh -15, Ba/F3 V617F tox -2, aSyn 5UTR inh -53 and BaF3 parental 2.
`O=C(O)CCCNS(=O)(=O)/C=C/c1ccccc1` gave APP 5UTR inh -4, IEC-6 cytotox 1, KLF5 inh 9, Ba/F3 V617F tox -2, aSyn 5UTR inh -8 and BaF3 parental -2.
`Cc1onc(-c2ccccc2Cl)c1C(=O)N1CCC(C)CC1` gave IEC-6 cytotox 2, KLF5 inh -13 and aSyn 5UTR inh 10.
For COc1cc2c(OC(C)=O)c3c(c(-c4ccc5c(c4)OCO5)c2cc1OC)C(=O)OC3 the results were APP 5UTR inh 18, IEC-6 cytotox 6, KLF5 inh -3, Ba/F3 V617F tox 22, aSyn 5UTR inh 113* and BaF3 parental -2.
For CCOc1ccc(NS(=O)(=O)c2cc(NC(=O)c3cccc(C)c3)ccc2Cl)cc1 the results were APP 5UTR inh -9, IEC-6 cytotox -2, KLF5 inh -29, Ba/F3 V617F tox 1, aSyn 5UTR inh 6 and BaF3 parental 9.
`S=C(NCCc1ccccc1)Nc1cccc2cnccc12` gave APP 5UTR inh -6, IEC-6 cytotox 11, KLF5 inh 4, Ba/F3 V617F tox 17, aSyn 5UTR inh -29 and BaF3 parental 42*.
Screening N#Cc1c(-c2ccc(Cl)cc2)c2c([nH]c1=O)-c1ccccc1OC2 returned IEC-6 cytotox -2, KLF5 inh 5, Ba/F3 V617F tox 12, aSyn 5UTR inh 17 and BaF3 parental 51*.
`COc1ccc(C(=O)N/N=C\c2coc3ccccc3c2=O)cc1` gave IEC-6 cytotox -7, KLF5 inh -32, Ba/F3 V617F tox -2, aSyn 5UTR inh -4 and BaF3 parental 0.
Cc1cccc(NC(=O)CSc2cc(C)c(C#N)c3nc4ccccc4n23)c1 was read as IEC-6 cytotox -9, KLF5 inh -19, Ba/F3 V617F tox -1, aSyn 5UTR inh -2 and BaF3 parental -7.
O=C(CCCn1cncn1)N1CCCC(N2CCN(c3ccc(F)cc3)CC2)C1 (stereo unspecified) was read as IEC-6 cytotox 2, KLF5 inh -1 and aSyn 5UTR inh 9.
For NS(=O)(=O)c1ccc(CNC(=O)/C=C/c2ccco2)cc1 the results were IEC-6 cytotox 2, KLF5 inh 0, Ba/F3 V617F tox 93*, aSyn 5UTR inh -15 and BaF3 parental 56*.
COc1ccc2c(c1)[nH]c1c(N3CCN(Cc4ccc5c(c4)OCO5)CC3)ncnc12 was read as APP 5UTR inh 3, IEC-6 cytotox 14, KLF5 inh -27, Ba/F3 V617F tox 40*, aSyn 5UTR inh 5 and BaF3 parental 37*.
Cc1ccc(C(=O)NNC(=O)CCCCC(=O)NNC(=O)c2ccc(C)cc2)cc1 was read as IEC-6 cytotox 2, KLF5 inh -27 and aSyn 5UTR inh 8.
`O=C(CCc1ccccc1)Nc1ccc(F)cc1F` gave APP 5UTR inh 47*, IEC-6 cytotox 1, KLF5 inh -77, Ba/F3 V617F tox 1, aSyn 5UTR inh -68 and BaF3 parental 4.
Screening CCN(CC)c1ccc2cc(-c3nc4ccccc4[nH]3)c(=O)oc2c1 returned APP 5UTR inh -185, IEC-6 cytotox 5, KLF5 inh -117, Ba/F3 V617F tox -1, aSyn 5UTR inh 28 and BaF3 parental 2.
For Cc1ccc(-c2ccc(/C=C3\SC(N4CCOCC4)=NC3=O)o2)cc1 the results were APP 5UTR inh 17, IEC-6 cytotox 102*, KLF5 inh -24, Ba/F3 V617F tox -3, aSyn 5UTR inh -72 and BaF3 parental 11.
`Cc1ccnc(NC(c2cccnc2)c2ccc3cccnc3c2O)c1` (stereo unspecified) gave APP 5UTR inh 7, IEC-6 cytotox -2, KLF5 inh 6, Ba/F3 V617F tox 2, aSyn 5UTR inh -9 and BaF3 parental 4.
Screening Cc1cc(N2CCN(C(=O)c3cccs3)CC2)c(F)cc1[N+](=O)[O-] returned IEC-6 cytotox 2, KLF5 inh 0 and aSyn 5UTR inh -4.
COc1ccc(N2C(=O)CCC(C(=O)N3CCC(C(N)=O)CC3)C2c2ccc(F)cc2)cc1 (stereo unspecified) was read as APP 5UTR inh -5, IEC-6 cytotox 3, KLF5 inh -13, Ba/F3 V617F tox 2, aSyn 5UTR inh -6 and BaF3 parental 69*.
OC1(c2ccc(Cl)cc2)CCN(Cc2cn[nH]c2-c2ccccc2)CC1 was read as IEC-6 cytotox 14, KLF5 inh -6, Ba/F3 V617F tox 13, aSyn 5UTR inh 70* and BaF3 parental -1.
Screening COc1ccc(-n2nc3c(N4CCC(C(=O)NCc5cccc(C)c5)CC4)nnc(C)c3c2C)cc1 returned IEC-6 cytotox 9, KLF5 inh 17 and aSyn 5UTR inh 70*.
`C/C(=C/C(=O)Nc1cccc(F)c1)N1CCCC1` gave APP 5UTR inh -7, IEC-6 cytotox -6, KLF5 inh 13, Ba/F3 V617F tox -5, aSyn 5UTR inh -12 and BaF3 parental 4.
